Reference: PubChem BioAssay
Calls of active or inactive are those of the source. Unless noted, how the calls were made is not given here.

Columns and labels:
[1] = HepG2 liver cancer cell viability effects, profiling panel, resazurin fluorescence, 24 h, PK04 Diversity Set (AID 1172); details: higher = more signal
[2] = basal S. cerevisiae growth modulation, no modifier, primary screen, OD600, strain BY4716, 24 h, basal condition (AID 1173); details: OD600, 24 h, higher = more signal, called active from +8 up or from −8 down
[3] = MM1S myeloma cell viability, profiling panel, resazurin fluorescence, basal, 24 h, PK04 Diversity Set (AID 1174); details: higher = more signal, called active from +8 up or from −8 down;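 further: MM1S multiple myeloma cell line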
[4] = target: Dihydroorotate dehydrogenase (quinone), mitochondrial (Plasmodium falciparum (isolate 3D7)) (UniProt Q08210); assay: PfDHODH enzyme inhibitors, primary screen, biochemical, C-terminal His tag, absorbance 600 nm (AID 1175); details: DCIP absorbance 600 nm, higher = more signal, called active from +8 up or from −8 down;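 further: recombinant parasite enzyme with a five histidine tag at its C terminus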
[5] = P. aeruginosa biofilm formation inhibitors, primary screen, strain PAO1, LB-PBS medium, absorbance 600 nm (AID 1176); details: P. aeruginosa PAO1 growth/biofilm, A600, 12 h; higher = more signal
[6] = S. cerevisiae RM11-1a growth modifiers, primary screen, strain RM11-1a, OD600, basal, 24 h (AID 1177); details: OD600, 24 h, higher = more signal, called active from +8 up or from −8 down;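 further: cultures grown under basal conditions with no added stressor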
[7] = E. coli acrAB mutant growth effects, primary screen, E. coli filamentation inducers, strain DRC39, OD650, 24 h (AID 1178); details: higher = more signal, called active from +8 up or from −8 down;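 further: growth measured as culture turbidity by optical density at 650 nm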
[8] = E. coli acrAB mutant growth effects, primary screen, E. coli filamentation inducers, strain DRC39, OD650, 48 h (AID 1179);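 further: screen aims at cell division blockers that make cells filament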; details: E. coli DRC39 delta-acrAB growth, higher = more signal, called active from +8 up or from −8 down
[9] = RPMI8226 myeloma cell viability, profiling panel, resazurin fluorescence, basal, 24 h, PK04 Diversity Set (AID 1180); details: higher = more signal;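 further: RPMI8826 multiple myeloma cell line at 5000 cells per well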
[10] = target: E3 ubiquitin-protein ligase XIAP (Homo sapiens) (UniProt P98170); assay: XIAP binders, primary screen, biophysical, small-molecule microarray, fluorescence 635 nm (AID 1181); details: small-molecule microarray binding, higher = more signal;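 further: score merges 667 nm emission and signal to noise over triplicate slides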
[11] = system: XIP peptide (Xip251-270) binding; assay: small-molecule binders of XIP peptide, primary screen, biochemical, small-molecule microarray, fluorescence 635/667 nm, 0.1 µg/mL protein (AID 1182); details: fluorescent protein binding, 635 nm, higher = more signal, called active from +8 up or from −8 down
[12] = system: XIP peptide (Xip251-270); assay: small-molecule binders of XIP peptide, primary screen, biochemical, small-molecule microarray, fluorescence 635/667 nm, 0.5 µg/mL protein (AID 1183); details: small-molecule microarray binding, fluorescence 635 nm; higher = more signal
[13] = Plasmodium falciparum growth inhibition, primary screen, strain 3D7, DAPI fluorescence, 100 nL (AID 1184);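 further: parasites grown inside human red blood cells in medium with human serum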; details: P. falciparum 3D7 growth, 3 d, higher = more signal
[14] = target: Homeobox protein Hox-A13 (Mus musculus) (UniProt Q62424); assay: inhibitors of HoxA13-DNA binding, primary screen, biochemical, fluorescence polarization, labeled oligonucleotide (AID 1185); details: 15 min, higher = more signal, called active from +8 up or from −8 down
[15] = inhibitors of hydroxyurea-induced Chk1 phosphorylation, primary screen, imaging, HeLa, phospho-Chk1 antibody, percent positive cells (AID 1186); details: hydroxyurea-induced phospho-Chk1 immunofluorescence imaging, higher = more signal
[16] = inhibitors of hydroxyurea-induced Chk1 phosphorylation, primary screen, imaging, HeLa, phospho-Chk1 nuclear intensity (AID 1187); details: hydroxyurea-induced phospho-Chk1 immunofluorescence imaging, higher = more signal

Sequence of Homeobox protein Hox-A13 (Mus musculus) (Q62424 whole entry, looked up): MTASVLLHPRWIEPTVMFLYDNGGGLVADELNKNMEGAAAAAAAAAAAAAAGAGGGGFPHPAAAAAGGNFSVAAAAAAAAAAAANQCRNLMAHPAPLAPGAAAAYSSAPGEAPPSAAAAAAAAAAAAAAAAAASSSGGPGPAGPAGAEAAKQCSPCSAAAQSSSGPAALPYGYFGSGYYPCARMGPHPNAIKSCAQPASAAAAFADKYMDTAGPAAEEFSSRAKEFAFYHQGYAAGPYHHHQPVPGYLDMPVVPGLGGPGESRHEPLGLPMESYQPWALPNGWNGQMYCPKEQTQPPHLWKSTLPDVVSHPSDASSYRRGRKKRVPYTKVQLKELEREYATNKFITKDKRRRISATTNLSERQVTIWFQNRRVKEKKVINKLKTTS
Sequence of Dihydroorotate dehydrogenase (quinone), mitochondrial (Plasmodium falciparum (isolate 3D7)) (Q08210 whole entry, looked up): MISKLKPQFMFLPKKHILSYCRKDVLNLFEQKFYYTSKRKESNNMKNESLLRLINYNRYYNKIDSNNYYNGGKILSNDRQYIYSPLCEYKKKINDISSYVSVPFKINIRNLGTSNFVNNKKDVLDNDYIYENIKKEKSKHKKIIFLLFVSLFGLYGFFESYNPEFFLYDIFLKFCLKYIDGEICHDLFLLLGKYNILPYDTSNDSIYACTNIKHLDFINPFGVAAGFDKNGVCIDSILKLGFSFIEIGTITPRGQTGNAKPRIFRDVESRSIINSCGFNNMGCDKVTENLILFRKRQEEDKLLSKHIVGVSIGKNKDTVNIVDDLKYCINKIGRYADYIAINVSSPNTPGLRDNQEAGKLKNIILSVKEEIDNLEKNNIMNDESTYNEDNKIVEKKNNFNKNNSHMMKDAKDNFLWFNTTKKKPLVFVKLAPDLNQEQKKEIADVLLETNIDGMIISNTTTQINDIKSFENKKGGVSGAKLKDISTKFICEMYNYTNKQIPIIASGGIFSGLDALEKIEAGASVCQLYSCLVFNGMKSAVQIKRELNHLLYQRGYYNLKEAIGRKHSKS
Sequence of E3 ubiquitin-protein ligase XIAP (Homo sapiens) (P98170 whole entry, looked up): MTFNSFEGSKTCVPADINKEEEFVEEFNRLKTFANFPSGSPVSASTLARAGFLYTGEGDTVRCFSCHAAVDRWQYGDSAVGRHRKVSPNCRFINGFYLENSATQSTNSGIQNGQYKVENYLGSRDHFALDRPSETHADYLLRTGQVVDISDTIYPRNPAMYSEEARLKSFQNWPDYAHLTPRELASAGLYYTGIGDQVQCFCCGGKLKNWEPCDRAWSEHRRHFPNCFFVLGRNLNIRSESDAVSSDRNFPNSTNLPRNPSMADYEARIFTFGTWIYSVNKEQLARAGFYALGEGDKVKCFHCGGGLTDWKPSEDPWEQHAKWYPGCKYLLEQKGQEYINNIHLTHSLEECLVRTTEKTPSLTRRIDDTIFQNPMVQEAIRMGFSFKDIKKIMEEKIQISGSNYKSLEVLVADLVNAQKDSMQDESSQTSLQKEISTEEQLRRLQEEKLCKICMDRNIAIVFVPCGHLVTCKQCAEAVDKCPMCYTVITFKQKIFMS

Compound: [N-]=[N+]=NCc1ccccc1C[C@@]1(C(=O)N2CCOCC2)N=C(c2ccc(OCCCO)cc2)O[C@@H]1c1ccccc1CN=[N+]=[N-]
- z-score [1]: -0.638
- z-score [2]: 0.418 (inactive)
- z-score [3]: -2.22 (inactive)
- composite z-score [4]: -0.346 (inactive)
- z-score [5]: 2.03 (inactive)
- z-score [6]: 1.19 (inactive)
- z-score [7]: 0.296 (inactive)
- z-score [8]: 1.06 (inactive)
- z-score [9]: -1.46
- composite z-score [10]: -0.138
- composite z-score [11]: 1.16 (inactive)
- composite z-score [12]: 0.788
- z-score [13]: -2.36
- z-score [14]: 0.223 (inactive)
- z-score [15]: -0.544 (inactive)
- z-score [16]: -0.629 (inactive)

Compound: CC(C)=CCCC(C)=CC(O)C1C=CC2C(=O)N(c3ccccc3)C(=O)C2N1Nc1ccccc1 (stereo unspecified)
- z-score [1]: -1.4
- z-score [2]: -1.66 (inactive)
- z-score [3]: -1.49 (inactive)
- composite z-score [4]: 0.0928 (inactive)
- z-score [5]: 1.32 (inactive)
- z-score [6]: 0.42 (inactive)
- z-score [7]: -0.994 (inactive)
- z-score [8]: -0.927 (inactive)
- z-score [9]: -1.56
- composite z-score [10]: 0.0655
- composite z-score [11]: 0.634 (inactive)
- composite z-score [12]: 0.828
- z-score [13]: -0.168
- z-score [14]: -3.67 (inactive)
- z-score [15]: 0.881 (inactive)
- z-score [16]: 0.352 (inactive)

Compound: CCCN1C(=O)[C@]2(COC(c3ccc(OCCCO)cc3)=N2)Cc2ccccc21
- z-score [1]: 0.0036
- z-score [2]: -1.69 (inactive)
- z-score [3]: -0.543 (inactive)
- composite z-score [4]: -0.238 (inactive)
- z-score [5]: -0.152 (inactive)
- z-score [6]: 0.235 (inactive)
- z-score [7]: -0.011 (inactive)
- z-score [8]: -0.0774 (inactive)
- z-score [9]: -0.454
- composite z-score [10]: -0.195
- composite z-score [11]: 1.71 (inactive)
- composite z-score [12]: 0.42
- z-score [13]: -0.755
- z-score [14]: -6.01 (inactive)
- z-score [15]: -0.0155 (inactive)
- z-score [16]: 0.239 (inactive)

Compound: CC(C)c1ccc(NN2C(C(O)c3ccc(N(C)C)cc3)C=CC3C(=O)N(c4ccccc4)C(=O)C32)cc1 (stereo unspecified)
- z-score [1]: 0.0387
- z-score [2]: 0.254 (inactive)
- z-score [3]: -0.683 (inactive)
- composite z-score [4]: 0.421 (inactive)
- z-score [5]: 0.53 (inactive)
- z-score [6]: 0.25 (inactive)
- z-score [7]: -0.172 (inactive)
- z-score [8]: 0.766 (inactive)
- z-score [9]: 0.203
- composite z-score [10]: 0.391
- composite z-score [11]: -0.0313 (inactive)
- composite z-score [12]: 0.618
- z-score [13]: -0.286
- z-score [14]: -2.2 (inactive)
- z-score [15]: 0.148 (inactive)
- z-score [16]: -0.072 (inactive)

Compound: COC(=O)c1ccc(C(O)C2C=CC3C(=O)N(C)C(=O)C3N2NC(=O)OC(C)(C)C)o1 (stereo unspecified)
- z-score [1]: -0.784
- z-score [2]: 0.483 (inactive)
- z-score [3]: -0.29 (inactive)
- composite z-score [4]: -0.0658 (inactive)
- z-score [5]: 0.599 (inactive)
- z-score [6]: 0.402 (inactive)
- z-score [7]: -0.685 (inactive)
- z-score [8]: -0.757 (inactive)
- z-score [9]: -0.212
- composite z-score [10]: 1.42
- composite z-score [11]: 3.49 (inactive)
- composite z-score [12]: 0.789
- z-score [13]: 0.926
- z-score [14]: -1.46 (inactive)
- z-score [15]: -0.0792 (inactive)
- z-score [16]: -0.0828 (inactive)

Compound: COCCOC(=O)N1C(=O)[C@@]2(c3ccccc31)[C@H](c1ccc(O)cc1)N1[C@H](c3ccccc3)[C@H](c3ccccc3)OC(=O)[C@H]1[C@@H]2C(=O)N1CCc2cc(OC)c(OC)cc2C1
- z-score [1]: 0.129
- z-score [2]: 0.0332 (inactive)
- z-score [3]: 0.612 (inactive)
- composite z-score [4]: -0.888 (inactive)
- z-score [5]: 0.759 (inactive)
- z-score [6]: -0.33 (inactive)
- z-score [7]: 0.919 (inactive)
- z-score [8]: 1.3 (inactive)
- z-score [9]: 0.471
- composite z-score [10]: -0.0841
- composite z-score [11]: 1.46 (inactive)
- composite z-score [12]: 0.794
- z-score [13]: -1.27
- z-score [14]: -1.87 (inactive)
- z-score [15]: 0.043 (inactive)
- z-score [16]: 0.361 (inactive)
